# Reference: PubChem BioAssay AID1159580 (chemical genetic matrix, 2015)
# “And” between values parts separate entries of the source, which are not always exact repeats. Equal entries are not always repeated. Hit rate of the full screen: of about 5,500 compounds, about 2,000 (36%) were called active. Not shown: some 18% with an inconclusive outcome. Some of the results follow. Unmarked numbers belong to inactive results. Rule as the data show it: active = normalized growth mostly below about 0.91 (no sharp cut-off); inconclusive = no clear call, values can overlap the other calls; inactive = mostly above about 0.92.
# Experiment: chemical genetic growth profiling, strain panel (AID 1159580);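 also: tested at 20 µM; growth read once vehicle control cultures reached saturation at 30 °C; 1 = growth at the plate median or of vehicle wells; lower values mean less growth of the strain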
# Conditions: S. cerevisiae deletion strains, growth OD
compound,measurement,setting,value
CC(C)CCCC(C)[C@H]1CCC2C3C(=O)C=C4C[C@@H](O)CC[C@]4(C)C3CC[C@@]21C (some centres not stated),normalized growth,"locus YAL013W, strain DEP1, stronger effect = lower value",1.02
same,normalized growth,"locus YAL021C, strain ccr4, stronger effect = lower value",0.974
same,normalized growth,"locus YAL026C, strain drs2, stronger effect = lower value",1.02
same,normalized growth,"locus YAL030W, strain snc1, stronger effect = lower value",0.996
same,normalized growth,"locus YBL061C, strain skt5, stronger effect = lower value",1.01
same,normalized growth,"locus YBR009C, strain hhf1, stronger effect = lower value",1.06
same,normalized growth,"locus YBR021W, strain FUR4, stronger effect = lower value",1.05
same,normalized growth,"locus YBR023C, strain chs3, stronger effect = lower value",1.01
same,normalized growth,"locus YBR171W, strain sec66, stronger effect = lower value",1
same,normalized growth,"locus YBR229C, strain ROT2, stronger effect = lower value",1.06
same,normalized growth,"locus YBR231C, strain swc5, stronger effect = lower value",1.05
same,normalized growth,"locus YBR279W, strain paf1, stronger effect = lower value",1.01
same,normalized growth,"locus YCL011C, strain gbp2, stronger effect = lower value",0.994
same,normalized growth,"locus YCL016C, strain dcc1, stronger effect = lower value",1
same,normalized growth,"locus YCL029C, strain bik1, stronger effect = lower value",1.03
same,normalized growth,"locus YCL061C, strain MRC1, stronger effect = lower value",1.01
same,normalized growth,"locus YCL069W, strain vba3, stronger effect = lower value",0.996
same,normalized growth,"locus YCR088W, strain abp1, stronger effect = lower value",0.991
same,normalized growth,"locus YDL005C, strain med2, stronger effect = lower value",0.994
same,normalized growth,"locus YDL035C, strain GPR1, stronger effect = lower value",1.04
same,normalized growth,"locus YDL040C, strain nat1, stronger effect = lower value",0.982
same,normalized growth,"locus YDL074C, strain BRE1, stronger effect = lower value",1.04
same,normalized growth,"locus YDL101C, strain DUN1, stronger effect = lower value",1.04
same,normalized growth,"locus YDL185W, strain tfp1, stronger effect = lower value",1.04
same,normalized growth,"locus YDL192W, strain arf1, stronger effect = lower value",1.06
same,normalized growth,"locus YDR001C, strain nth1, stronger effect = lower value",1.01
same,normalized growth,"locus YDR069C, strain doa4, stronger effect = lower value",1
same,normalized growth,"locus YDR101C, strain arx1, stronger effect = lower value",1.04
same,normalized growth,"locus YDR137W, strain rgp1, stronger effect = lower value",0.946
same,normalized growth,"locus YDR150W, strain NUM1, stronger effect = lower value",1.01
same,normalized growth,"locus YDR159W, strain sac3, stronger effect = lower value",1.06
same,normalized growth,"locus YDR162C, strain NBP2, stronger effect = lower value",1.07
same,normalized growth,"locus YDR195W, strain ref2",0.997
same,normalized growth,"locus YDR297W, strain sur2, stronger effect = lower value",0.996
same,normalized growth,"locus YDR318W, strain mcm21, stronger effect = lower value",1.03
same,normalized growth,"locus YDR334W, strain swr1, stronger effect = lower value",0.975
same,normalized growth,"locus YDR335W, strain msn5, stronger effect = lower value",1.01
same,normalized growth,"locus YDR388W, stronger effect = lower value",1.02
same,normalized growth,"locus YDR392W, strain spt3, stronger effect = lower value",0.968
same,normalized growth,"locus YDR502C, strain sam2, stronger effect = lower value",1.02
same,normalized growth,"locus YEL003W, strain gim4, stronger effect = lower value",0.996
same,normalized growth,"locus YEL037C, strain rad23, stronger effect = lower value",1.01
same,normalized growth,"locus YEL061C, strain CIN8 (second series), stronger effect = lower value",1
same,normalized growth,"locus YEL061C, strain CIN8, stronger effect = lower value",1.01
same,normalized growth,"locus YER015W, strain faa2, stronger effect = lower value",1.01
same,normalized growth,"locus YER016W, strain bim1, stronger effect = lower value",0.994
same,normalized growth,"locus YER110C, stronger effect = lower value",1.04
same,normalized growth,"locus YER111C, strain swi4, stronger effect = lower value",1
same,normalized growth,"locus YER155C, strain BEM2 (second series), stronger effect = lower value",1.03
same,normalized growth,"locus YER155C, strain BEM2, stronger effect = lower value",1.01
same,normalized growth,"locus YER167W, strain BCK2, stronger effect = lower value",1.03
same,normalized growth,"locus YFR010W, strain ubp6, stronger effect = lower value",1.02
same,normalized growth,"locus YGL078C, strain dbp3, stronger effect = lower value",1.04
same,normalized growth,"locus YGL086W, strain mad1, stronger effect = lower value",1.01
same,normalized growth,"locus YGL167C, strain pmr1, stronger effect = lower value",1.01
same,normalized growth,"locus YGL173C, strain kem1, stronger effect = lower value",1
same,normalized growth,"locus YGL227W, strain vid30, stronger effect = lower value",1.01
same,normalized growth,"locus YGL240W, strain doc1, stronger effect = lower value",1.13 [resistant] (active)
same,normalized growth,"locus YGL248W, strain PDE1, stronger effect = lower value",1.04
same,normalized growth,"locus YGL253W, strain hxk2, stronger effect = lower value",0.93
same,normalized growth,"locus YGR135W, strain pre9, stronger effect = lower value",1.04
same,normalized growth,"locus YGR229C, strain SMI1, stronger effect = lower value",1.08
same,normalized growth,"locus YGR252W, strain gcn5, stronger effect = lower value",1.05
same,normalized growth,"locus YHR013C, strain ard1, stronger effect = lower value",1.02
same,normalized growth,"locus YHR027C, strain rpn1, stronger effect = lower value",0.992
same,normalized growth,"locus YHR030C, strain SLT2, stronger effect = lower value",1.01 and 0.966
same,normalized growth,"locus YHR079C, strain IRE1 (second series), stronger effect = lower value",1.02
same,normalized growth,"locus YHR079C, strain IRE1, stronger effect = lower value",1.01
same,normalized growth,"locus YHR094C, strain hxt1, stronger effect = lower value",1.04
same,normalized growth,"locus YHR129C, strain ARP1, stronger effect = lower value",1.03
same,normalized growth,"locus YHR142W, strain chs7, stronger effect = lower value",0.918
same,normalized growth,"locus YHR200W, strain rpn10, stronger effect = lower value",1
same,normalized growth,"locus YIL066C, strain RNR3, stronger effect = lower value",1.04
same,normalized growth,"locus YIL073C, strain SPO22, stronger effect = lower value",1.28
same,normalized growth,"locus YIL125W, strain kgd1, stronger effect = lower value",1.02
same,normalized growth,"locus YIR030C, strain dcg1, stronger effect = lower value",1.04
same,normalized growth,"locus YJL092W, strain hpr5, stronger effect = lower value",0.996
same,normalized growth,"locus YJL095W, strain BCK1 (second series), stronger effect = lower value",0.998
same,normalized growth,"locus YJL095W, strain BCK1, stronger effect = lower value",1.05 and 0.966
same,normalized growth,"locus YJL115W, strain asf1, stronger effect = lower value",1.01
same,normalized growth,"locus YJL129C, strain trk1, stronger effect = lower value",0.958
same,normalized growth,"locus YJL134W, strain LCB3, stronger effect = lower value",1.01
same,normalized growth,"locus YJL154C, strain vps35, stronger effect = lower value",1.01
same,normalized growth,"locus YJL164C, strain tpk1, stronger effect = lower value",0.966
same,normalized growth,"locus YJL166W, strain qcr8, stronger effect = lower value",1
same,normalized growth,"locus YJL168C, strain set2, stronger effect = lower value",1.03
same,normalized growth,"locus YJL187C, strain SWE1 (second series), stronger effect = lower value",1.04
